The record followed here is PubChem BioAssay AID488984 (The Scripps Research Institute Molecular Screening Center, 2010).

Structures are written as SMILES. Unmarked numbers belong to inactive results. Calls of active or inactive are those of the source. No stated cut-off is given here; in the data, active means inhibition above about 55%; inactive means the rest.

The test system of this assay is SARS coronavirus 3C-like protease (3CLpro, nsp5). The experiment in a line: blockers of SARS 3CLpro activity – biochemical, fluorescence, set 2, late-stage follow-up (AID 488984). The note with it: recombinant 3CLpro, fluorogenic peptide cleavage; at 100 µM; stronger effect = higher value.
On to `CC(C)(C)NC(=O)C(c1cccnc1)N(C(=O)Cc1cccnc1)c1ccc(F)cc1` (stereo not drawn), for which the inhibition was 5.7%.
With `CC(C)(C)NC(=O)C(c1ccsc1)N(C(=O)c1n[nH]c2ccccc12)C1CC1` (stereo not drawn) the figure was 13%; with `CC(C)(C)NC(=O)C(c1ccsc1)N(C(=O)Cc1c[nH]c2ccccc12)c1ccc(C(C)(C)C)cc1` (stereo not drawn), 26.3%.
For `CC(C)(C)NC(=O)C(c1cccnc1)N(C(=O)c1ccco1)c1ccc(C(C)(C)C)cc1` (stereo not drawn), the inhibition was 102% (active).
In the case of `CC(C)(C)NC(=O)C(c1ccsc1)N(C(=O)Cn1nnc2ccccc21)c1ccc(C(C)(C)C)cc1` (stereo not drawn), the inhibition was 2.8%.
With `CC(C)(C)NC(=O)C(c1ccsc1)N(C(=O)Cc1c[nH]c2ccccc12)c1ccc(F)cc1` (stereo not drawn), the inhibition was 17.7%.
The value for `CC(C)(C)NC(=O)C(c1cccnc1)N(C(=O)c1n[nH]c2ccccc12)c1ccc(F)cc1` (stereo not drawn) was 9.24%; that for `CC(C)c1ccc(N(C(=O)Cc2cccnc2)C(C(=O)NC(C)(C)C)c2cccnc2)cc1` (stereo not drawn) was 2.83%; that for `CC(C)(C)NC(=O)C(c1ccsc1)N(C(=O)Cn1cnc2ccccc21)c1ccc(C(C)(C)C)cc1` (stereo not drawn) was 1.78%.
With `CC(C)(C)NC(=O)C(c1cccnc1)N(C(=O)c1n[nH]c2ccccc12)c1ccc(OC(F)F)cc1` (stereo not drawn) the figure was 24.6%.
The value for `CC(C)(C)NC(=O)C(c1ccsc1)N(C(=O)Cc1cccnc1)c1ccc(F)cc1` (stereo not drawn) was 19%; that for `CC(C)(C)NC(=O)C(c1ccsc1)N(C(=O)c1n[nH]c2ccccc12)c1ccc(F)cc1` (stereo not drawn) was 15.3%; that for `CC(C)C(=O)Nc1ccc(N(C(=O)Cn2nnc3ccccc32)C(C(=O)NC(C)(C)C)c2ccsc2)cc1` (stereo not drawn) was 96.7% (active).
On to `CC(=O)Nc1ccc(N(C(=O)Cn2nnc3ccccc32)C(C(=O)NC(C)(C)C)c2ccsc2)cc1` (stereo not drawn), for which the inhibition is 94.8% (active).
Turning to `CC(C)(C)NC(=O)C(c1cccnc1)N(C(=O)c1ccc(C#N)cc1)c1ccc(C(C)(C)C)cc1` (stereo not drawn), the inhibition was -0.02%.
`CC(C)(C)NC(=O)C(c1ccsc1)N(C(=O)c1cccc2c1CCCC2)c1ccc(OCF)cc1` (stereo not drawn): the inhibition is 12.6%.
`CC(C)(C)NC(=O)C(c1ccsc1)N(C(=O)Cn1nnc2ccccc21)c1ccc(N)cc1` (stereo not drawn): the inhibition is 74.8% (active).
The value for `CC(C)(C)NC(=O)C(c1ccsc1)N(C(=O)Cc1cccnc1)c1ccc(C(C)(C)C)cc1` (stereo not drawn) was 37.4%; that for `Cc1nc2ccccc2n1CC(=O)N(c1ccc(NC(=O)C(C)C)cc1)C(C(=O)NC(C)(C)C)c1ccsc1` (stereo not drawn) was 0.26%; that for `CC(C)(C)NC(=O)C(c1cccnc1)N(C(=O)c1n[nH]c2ccccc12)C1CC1` (stereo not drawn) was 9.27%.
The value for `CC(C)(C)NC(=O)C(c1cccnc1)N(C(=O)c1cccc2c1CCCC2)c1ccc(OCF)cc1` (stereo not drawn) was 16%; that for `CCC(=O)Nc1ccc(N(C(=O)Cn2c(C)nc3ccccc32)C(C(=O)NC(C)(C)C)c2ccsc2)cc1` (stereo not drawn) was 0.52%; that for `CC(C)(C)NC(=O)C(c1ccsc1)N(C(=O)c1ccc(C#N)cc1)c1ccc(C(C)(C)C)cc1` (stereo not drawn) was 22.7%.

By inhibition is commonly meant the relative decrease from the control value, in per cent.
